# Source: PubChem
# Sm TGR inh: blocks Schistosoma mansoni thioredoxin glutathione reductase. 3% of 360,000 active. purified TGR, DTNB reduction, TNB absorbance 405 nm. Potency, µM (series often up to 114 µM), inactives show at the top dose activity change, negative = inhibition, most hits filed as inhibitors. Q962Y6; note: potency is the fitted concentration of half-maximal effect; nearly all actives have a fitted effect of over 60% in size
#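 TGR 20 nM + NADPH 100 uM (dispensed conc.), cpd preinc 15 min RT; start with NADPH (500 uM addition) then DTNB (15 mM addition). Kinetic TNB absorbance, 405 nm filter. Four-parameter Hill fit across titration.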
# FMDV inh: foot and mouth disease virus antiviral activity; Potency, µM (doses to about 57.9 µM), without a hit: top-dose activity change, negative = inhibition, actives largely listed as inhibitors; FMDV antiviral cell-based qHTS; 1.2% of 410,000 active; calls by dose curve; tested in HEK293T cells; note: read-out not given here; potency is the fitted concentration of half-maximal effect; nearly all actives have a fitted effect of over 45% in size
# RE007 growth inh: less growth of the S. pombe RE007 Vpr strain; 0.21% of 360,000 active; AID 651644; S. pombe RE007 Vpr strain, BacTiter-Glo ATP luminescence, 24 h; Potency, µM (doses to about 92.2 µM), for inactives: at the top dose activity change, negative = less growth, hits mostly inhibitors; active = well fitted falling curve with a large enough effect; inconclusive = small, poorly fitted or top-dose-only effect; inactive = no such curve, though single readings can be large or run the other way; note: potency is the fitted concentration of half-maximal effect; nearly all actives have a fitted effect of over 50% in size
#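 Fission yeast strain RE007, carrying one chromosomally integrated HIV-1 vpr copy, was seeded at OD 0.01 in PMG+AL medium with 23 nL pinned compound. After 24 h at 30 °C and 99% humidity, viability was read by BacTiter-Glo luminescence.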
# FBPA Giardia inh: Giardia lamblia aldolase inhibition. A8B2U2. purified Giardia FBPA. Potency, µM (series often up to 59.6 µM), without a hit: at the highest dose activity, negative = inhibition, most hits filed as inhibitors. 0.71% of 290,000 active. AID 2451; note: potency is the fitted concentration of half-maximal effect; nearly all actives have a fitted effect of over 55% in size
# Target sequence (A8B2U2 whole entry, looked up): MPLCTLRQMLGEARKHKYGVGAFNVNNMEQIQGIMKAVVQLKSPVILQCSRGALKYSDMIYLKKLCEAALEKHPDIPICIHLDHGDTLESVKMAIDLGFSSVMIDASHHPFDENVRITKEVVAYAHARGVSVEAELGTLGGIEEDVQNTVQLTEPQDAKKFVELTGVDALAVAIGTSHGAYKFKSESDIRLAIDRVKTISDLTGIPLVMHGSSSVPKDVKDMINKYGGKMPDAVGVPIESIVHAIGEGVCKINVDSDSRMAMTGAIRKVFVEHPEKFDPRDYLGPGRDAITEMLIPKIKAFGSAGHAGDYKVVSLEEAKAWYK
#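 40 nM FBPA preincubated 10 min at RT with compound (up to 57.5 uM final), then substrate plus GAPDH/TPI/NAD/arsenate coupling and diaphorase/resazurin added. Fluorescence read after 20 min at RT, 525/598 nm.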
# HCMV antiviral: human cytomegalovirus inhibition; HFF cells, HCMV-luciferase reporter, 72 h; hits give low values; activity change, negative = inhibition, % at 57.5 µM; 4.5% of 410,000 active; AID 1259415; in the data active = activity change below about -60%; inconclusive = no clear call, values can overlap the other calls; inactive = above about -39%
#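 Cell-based, HFFs, 1000 cells/well, 16 h 37C; cpds in DMSO + HCMV-luc, MOI 1 PFU/cell; 72 h 37C; OneGlo luminescence after 5 min RT; norm. to buffer vs Salinomycin 10uM.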
# TbPYK inhibitor: T. brucei pyruvate kinase inhibition; Q57TT1; TbPYK enzyme, Kinase-Glo Plus ATP luminescence, 45 min; Potency, µM (doses to about 76.8 µM), inactives show at the highest dose activity, negative = inhibition, hits mostly inhibitors; 0.12% of 410,000 active; note: potency is the fitted concentration of half-maximal effect; nearly all actives have a fitted effect of over 50% in size
#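 Screened from lowest to highest concentration, compounds were pinned into TbPYK/substrate mixtures, and ADP (130 uM final) was added. Plates sat at room temperature for 45 min prior to Kinase-Glo Plus detection by luminescence.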
# * = called active by the depositor; ? = inconclusive; / = not tested or not shown; + = active, no number; [ ] = dose if it differs, or a comment. Rows were chosen to be rich in hits. Some 7.7% of all compounds tested hit in one or more screens of this group. Unless noted, calls come from the whole dose curve; as a rule, active = well fitted curve in the direction sought with a large enough effect; inconclusive = small, poorly fitted or top-dose-only effect, or another doubt; inactive = no such curve, though single readings can be large; an effect the other way counts as inactive or inconclusive. % is set by controls: 0 for no effect and ±100 for the full control effect.
SMILES,Sm TGR inh,FMDV inh,RE007 growth inh,FBPA Giardia inh,HCMV antiviral,TbPYK inhibitor
Cc1cc(C)cc(N(CC(=O)Nc2c(C)cc(C)cc2C)S(=O)(=O)c2c(C)nn(C)c2C)c1,-0.5%,-16.5%,/,/,-10.1,1.2%
CN1C/C(=C/c2ccc(B(O)O)cc2)C(=O)/C(=C/c2ccc(B(O)O)cc2)C1,/,28.2µM*,/,-14.0%,/,/
O=C(C[C@H]1C[C@H](C(=O)N2CCOCC2)[C@@]2(CCC3CCCC3)c3[nH]c4cc(-c5ccco5)ccc4c3CCN2C1=O)NCCCn1ccnc1,/,-10.1%,10.2%,/,-89.9*,1.2%
COc1ccc(-c2cc(C(F)(F)F)nc(SCC(=O)NCc3ccco3)n2)cc1OC,44.7µM*,0.0%,14.5%,2.0%,36.3,-10.6%
COc1cccc(NC(=S)NC(=O)c2cncc(Br)c2)c1,/,67.9%,-9.6%,/,42.1,2.5%
CCCC(=O)NC(c1ccccc1OC)c1ccc2cccnc2c1O (stereo not given),-9.7%,-12.3%,-23.6%,26.4%,/,1.3%
Cc1ccc(Cn2c(C(=O)O)c(CNCc3cccs3)c3ccc(C)cc32)cc1,2.7%,-22.0%,/,/,-31.4,-1.0%
Cc1c(CN2CCC(CO)(Cc3cccc(C(F)(F)F)c3)CC2)c2ccccc2n1C,0.0%,-26.4%,7.9%,-0.6%,-99.4*,-11.6%
COCC(=O)N1CCC(Oc2ccc(C(=O)N(C)CCCC3CCCC3)cc2)CC1,-11.3%,?,8.2%,0.0%,-67.4*,0.0%
C=CCNC(=S)Nc1ccc(C)cc1[N+](=O)[O-],39.8µM*,53.1%,-4.6%,-15.8%,-22.8,1.6%
Fc1ccc(NC(=S)NNc2ncc(C(F)(F)F)cc2Cl)c(F)c1,-8.6%,-41.4%,14.3%,8.1%,-99.0*,-9.0%
COc1ccc(NC(=O)c2oc3ccccc3c2NC(=O)C23CC4CC(CC(C4)C2)C3)c(OC)c1,-1.5%,-8.7%,/,/,3.7,0.8%
C=CC[C@@H](CC(=O)N[C@H](CO)Cc1ccccc1)C(=O)N[C@@H](C)COC(=O)[C@@H](CC=C)CC(=O)OC(C)(C)C,/,-29.9%,28.1%,/,-60.2*,-1.8%
N#C[C@@H](c1ccccc1)C1CCN(C(=O)c2ccco2)CC1,/,/,/,/,9.5,/
Cc1ccc(Cl)cc1N1CCN(S(=O)(=O)c2ccc3oc(=O)c4ncn(C)c4c3c2)CC1,24.7%,-7.3%,/,/,11.0,-11.4%
CC(C)N1CCc2c(sc(NC(=O)c3ccco3)c2C(N)=O)C1,50.1µM*,0.0%,-9.4%,-27.4%,-76.1*,-0.5%
CC(C)CN1CCC(=O)N(C(CSc2ccc(Br)cc2)Cc2ccccc2)CC1 (stereo not given),/,/,/,-0.2%,/,/
COc1ccc2oc3cc(C)[n+]([O-])c(-c4ccc(C)cc4)c3c2c1,-2.2%,25.1µM*,4.4%,-0.2%,-92.9*,3.2%
Cc1cccc(CNc2ccnc(-c3ccoc3)n2)c1,/,-3.9%,/,-19.6%,/,/
O=S(=O)(/C=C/C=C/S(=O)(=O)c1ccccc1)c1ccccc1,/,7.94µM*,2.6%,/,-78.1*,-14.0%
CC1CCCN(S(=O)(=O)c2ccc(NC(=O)C3CCN(C(=O)c4ccco4)CC3)cc2)C1 (stereo not given),7.9%,16.7%,-8.9%,10.0%,-60.1*,1.0%
CCc1noc(C)c1C(=O)Oc1ccc(N(C)S(=O)(=O)c2ccc(C)cc2)cc1,1.7%,?,-11.2%,/,/,0.0%
CCOc1ccc(Nc2cc(C)nc(-n3nc(C)cc3C)n2)cc1,-3.5%,20µM*,-26.4%,12.5%,-84.2*,-3.1%
CCC(=O)c1ccc(OCC(=O)NC2CCN(Cc3ccccc3)CC2)cc1,/,-2.3%,1.8%,/,-104.9*,-0.6%
CC(C)(C)c1cc(NCc2ccccn2)n2ncc(-c3ccc(Cl)cc3)c2n1,0.0%,3.8%,3.7%,-2.6%,-15.0,-3.5%
SMILES,Sm TGR inh,FMDV inh,RE007 growth inh,FBPA Giardia inh,HCMV antiviral,TbPYK inhibitor
CC(C)(C)c1ccc(O)c(N=Cc2cc(Br)ccc2O)c1,-15.8%,?,-4.9%,-4.9%,-37.0,?
Cc1cc(C)nc(NNS(=O)(=O)c2ccc(F)c(Cl)c2)n1,3.1%,-8.4%,2.8%,/,-10.4,2.3%
CCOc1ccc(C2C(C(=O)c3ccc(C)o3)=C(O)C(=O)N2c2nc(C)c(C(=O)OC)s2)cc1 (stereo not given),44.7µM*,7.8%,-12.8%,-22.5%,-25.6,0.3%
COc1ccc(CCNCc2cc(OC)cc(OC)c2)cc1,/,-16.8%,-13.2%,/,-5.4,-9.5%
COc1cc(NC(=O)COCc2cc(-c3ccc4c(c3)OCO4)on2)cc(OC)c1,4.2%,-18.0%,/,/,19.2,5.1%
Cc1cccc(Nc2nnc(SC3CCOC3=O)s2)c1C (stereo not given),6.8%,-6.3%,-16.7%,0.1%,-80.6*,-8.2%
COc1ccc(N(C(=O)c2snc(C(N)=O)c2N)C(C(=O)NCc2ccccc2)c2ccc(F)cc2)c(OC)c1 (stereo not given),-0.8%,-0.4%,-15.4%,4.9%,-80.4*,6.1%
O=c1c(C(c2c(O)nc3n(c2=O)CCS3)c2cccc3ccccc23)c(O)nc2n1CCS2,?,-29.2%,-29.6%,9.5%,-3.1,-19.9%
Cc1nn2c(C)c(C(=O)NCc3ccco3)cnc2c1-c1ccccc1,?,-15.0%,/,/,-8.6,6.2%
CC1(c2nnc(Cc3ccccc3)o2)CC(c2ccccc2[N+](=O)[O-])=NO1 (stereo not given),3.16µM*,12.9%,19.3%,/,/,-16.3%
O=S(=O)(c1ccccc1)c1nc(-c2ccccc2)oc1N1CCN(c2cccc(Cl)c2)CC1,4.5%,-9.6%,/,/,-2.1,0.8%
O=C(NC1CCN(Cc2ccccc2)CC1)c1ccccc1OCc1ccccc1,0.0%,?,-12.4%,3.4%,-13.8,6.8%
